# Only some compounds are listed: those with a hit (about 21% of all), similar ones and a draw of the others.
# Pf growth 96h: Primary qHTS for delayed death inhibitors of the malarial parasite plastid, 96 hour incubation | P. falciparum luciferase reporter growth, 96 h | Potency, µM (doses to about 28.7 µM), for the others: at the top dose activity change, negative = inhibition, hits mostly inhibitors | 320,000 compounds, 6.9% hits | AID 504834, 2011; note: potency is the fitted concentration of half-maximal effect; % is set by controls: 0 for no effect and ±100 for the full control effect
#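 Luminescence readout: decreased luciferase signal marks inhibited growth of reporter-expressing P. falciparum in infected red cells (2% hematocrit, 0.05% parasitemia final), exposed to compound two generations (96 h, 37 C, 5% CO2).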
# Shiga inhibitor: A qHTS for Small Molecule Inhibitors of Shiga Toxin; Vero cells, Shiga toxin protein synthesis inhibition reporter; 290,000 compounds, 9.2% hits; inhibition, % at 38.7 µM; in the data active = inhibition mostly above about 28%, no sharp cut-off; inactive = mostly below about 43%; note: 0% is about no effect
# SARS PLpro yeast: qHTS of Yeast-based Assay for SARS-CoV PLP; S. cerevisiae expressing SARS-CoV PLpro, growth rescue; 330,000 compounds, 0.19% hits; Potency, µM (highest dose often 32.9 µM), inactives show top-dose activity, positive = growth rescue, most hits filed as activators; AID 485353, 2010; calls by dose curve; note: potency is the fitted concentration of half-maximal effect; 0% is about no effect; nearly all actives have a fitted effect of over 55% in size
# Pf growth 48h: Primary qHTS for delayed death inhibitors of the malarial parasite plastid, 48 hour incubation | Potency, µM (highest dose often 28.7 µM), for the others: at the top dose activity change, negative = inhibition, hits mostly inhibitors | 310,000 compounds, 5.9% hits | P. falciparum luciferase growth in erythrocytes, 48 h; note: potency is the fitted concentration of half-maximal effect; % is set by controls: 0 for no effect and ±100 for the full control effect
#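 Luciferase-expressing parasites in RBCs, 2% Hct / 0.1% parasitemia final; RPMI 1640 + 0.5% Albumax; 37 C, 5% CO2, one generation; luminescence read-out, lower signal = inhibition.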
# NS1 inh: qHTS Assay for Inhibitors of Influenza NS1 Protein Function | Potency, µM (doses to about 46.1 µM), for the others: top-dose activity, positive = more growth | 270,000 compounds, 0.4% hits | AID 2326, 2010; calls by dose curve; note: potency is the fitted concentration of half-maximal effect; actives are rising curves; nearly all actives have a fitted effect of over 50% in size
#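 A cell-based growth assay was used: compounds that relieve NS1-induced slow growth of budding yeast raise OD600. Assay medium was yeast nitrogen base with ammonium sulphate and -URA supplement, pH 6.0, with 2% galactose.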
# CHX counter: Cycloheximide Counterscreen for Small Molecule Inhibitors of Shiga Toxin. cell reporter, cycloheximide protein synthesis inhibition counterscreen. max response, %. 300,000 compounds, 12% hits. AID 2314, 2010; in the data active = max response mostly above about 13%, no sharp cut-off; inactive = mostly below about 14%; note: read at 38.3 µM for the half of the compounds with a filed dose; 0% is about no effect
# Starred values were filed as active, the others as inactive; ? = inconclusive; nt = no result given; [ ] = remark or other dose. Unless noted, calls come from the whole dose curve; as a rule, active = well fitted inhibition curve with a large enough effect; inconclusive = small, poorly fitted or top-dose-only effect, or another doubt; inactive = no such curve, though single readings can be large or run the other way.
SMILES,Pf growth 96h,Shiga inhibitor,SARS PLpro yeast,Pf growth 48h,NS1 inh,CHX counter
CCOC(=O)C1CCN(C(=O)Nc2ccc(OC(F)(F)F)cc2)CC1,80%,63,0%,72%,5%,34*
Cc1cccc(N2CCN(C(=O)c3ccc(S(=O)(=O)N(C)c4ccccc4)cc3)CC2)c1C,nt,nt,3%,nt,nt,nt
COC(=O)CCn1nc(-c2ccc(C)cc2)c2ccccc2c1=O,193%,-12,0%,15%,-31%,-2
COc1ccc2oc(C(=O)Nc3nc(-c4ccccn4)cs3)c(C)c2c1,6.6µM*,nt,-4%,?,nt,nt
NC(=O)C[C@@H](N)c1nn[nH]n1,nt,nt,nt,nt,1%,nt
CC1(C)c2ccccc2N2CCC(=O)NC21/C=C/c1ccco1 (configuration not stated),10µM*,1,-8%,?,11%,1
CN(Cc1cccc2cnccc12)C(=O)c1cc(COc2ccc(F)cc2Cl)on1,-1%,32,17%,?,-12%,23*
O=S(=O)(Nc1ccc(-c2csc(-c3ccccc3)n2)cc1)c1ccccc1,0.66µM*,-5,-69%,16%,7%,1
COc1cccc(/C=N/NC(=S)NCCc2ccccc2)c1OC,40%,48,-1%,5%,-5%,-1
F/C(COc1ccc2c(c1)[nH]c1ccccc12)=C1/CN2CCC1CC2,11µM*,57*,nt,?,nt,36*
O=C1CC(NCCN2CCOCC2)C(=O)N1Cc1ccc(N2CCCC2=O)cc1 (configuration not stated),4.1µM*,-6,1%,5%,-9%,1
COc1cc(NC(=O)c2ccc(N)nc2)cc(C(=O)Nc2cccc(C(F)(F)F)c2)c1,0.74µM*,55*,-1%,0.74µM*,0%,13
COc1cccc(NC(=O)COc2ccc(Br)c(C)c2)c1,-6%,10,-13%,24%,-47%,12*
COc1cc(CCC(=O)Nc2ccc(S(=O)(=O)NC3=NCCCCC3)cc2)cc(OC)c1OC,10µM*,16,-1%,-29%,nt,0
Cc1nn(C)cc1CN(C)C(=O)c1cc(-c2ccccc2)nc2ccc(Br)cc12,?,-4,-1%,-17%,nt,5
O=C(CSc1ccc(-c2ccccn2)nn1)c1ccc([N+](=O)[O-])cc1,3%,69,27%,10%,nt,4
O=C(OCC(=O)N1CCc2ccccc2C1)c1cc(=O)[nH]c2ccccc12,10%,59*,-2%,8%,-61%,33*
CN1C(=O)NC(c2ccccc2[N+](=O)[O-])C2=C1CCCC2=O (configuration not stated),9.3µM*,-5,0%,-2%[0.00184 µM],7%,-4
Cc1ccc(-c2cc(C(=O)Nc3cccnc3)c3ccccc3n2)o1,4.7µM*,7,-3%,nt,-3%,8
O=S(=O)(Nc1cccc2ccccc12)N1CCCC1,-11%,-6,-1%,-12%,-5%,20
COc1ccc(Cc2nc3c4c(ncn3n2)Oc2c(ccc3ccccc23)C4c2ccc(OC)c(OC)c2)cc1 (configuration not stated),1.9µM*,3,15%,2.6µM*,-1%,-3
COc1cccc(NC(=O)CNC(=O)c2ccccc2)c1,-1%,77*,0%,62%,4%,27*
CCOC(=O)C1CCN(S(=O)(=O)c2nc3nc(C)cc(C)n3n2)CC1,10µM*,-19,4%,2%,8%,0
CC(c1ccccc1)C(NC(=O)OCC1c2ccccc2-c2ccccc21)C(=O)O (configuration not stated),61%,nt,-1%,18%,nt,nt
O=C(Cc1ccccc1)Nc1ccc(N2CCOCC2)cc1N1CCOCC1,2%,-5,-3%,-13%,-4%,-1
SMILES,Pf growth 96h,Shiga inhibitor,SARS PLpro yeast,Pf growth 48h,NS1 inh,CHX counter
CCN(CC)S(=O)(=O)c1cc(C(=O)OCC(=O)c2ccc3c(c2)NC(=O)CO3)ccc1F,nt,5,-6%,?,-16%,-2
Cc1c(O[C@@H]2O[C@H](CO)[C@@H](O)[C@H](O)[C@H]2O)ccc2c1oc(=O)c1ccccc12,-13%,48,9%,-11%[0.00184 µM],6%,15*
Cc1onc(-c2ccccc2Cl)c1C(=O)NC(=S)Nc1ccc(C(C)C)cc1,13µM*,36,-1%,5.2µM*,15%,3
CCOC(=O)c1ccccc1NC(=O)C1CC(=O)N(C2CCCCC2)C1 (configuration not stated),?,78*,1%,17%,7%,58*
CCOC(=O)c1ccc(NC(=O)c2c(NC(=O)CCC(=O)O)sc3c2CCCCC3)cc1,118%,23,0%,?,7%,17*
On1nnc2cc(C(F)(F)F)ccc21,6%,4,2%,4%,6%,-3
O=C(NCCCN1CCOCC1)c1cc(-c2ccccc2)nc2ccccc12,8%,nt,-7%,?,nt,nt
COc1ccc(-c2nnnn2-c2ccc(F)cc2F)cc1,8%,-17,1%,31%,-5%,-2
COc1ccc2c(C)cc3nncn3c2c1,-13%,3,0%,14%,nt,0
Cc1cc(Cl)ccc1OCC(=O)OCC(=O)N(CC(C)C)c1c(N)n(Cc2ccccc2)c(=O)[nH]c1=O,35%,nt,-1%,2%,nt,nt
Clc1cc2c(c(CSc3nc4ccccc4n4cccc34)c1)OCOC2,-2%,-1,-2%,?,2%,-3
N#CCC(=O)Nc1ccc(C(F)(F)F)cc1N1CCOCC1,-11%,-5,-1%,-26%,nt,-2
COc1ccccc1N1CCN(c2ncnc3c2oc2ccccc23)CC1,-27%,27,0%,?,-135%,8.6*
COc1ccc(C(=O)C[n+]2cccc3cc(C)ccc32)cc1,?,7,5%,15µM*,4%,-1
CC(C)N1C(=O)S/C(=C/c2cccnc2)C1=O,?,6,-8%,?,-5%,20*
O=C(CN1C(=O)S/C(=C\c2ccc(C(=O)O)cc2)C1=O)Nc1ccccc1,-2%,nt,1%,26%,1%,-3

# Bioassay records as filed in PubChem BioAssay.
